Screens deposited in PubChem by several laboratories.
Rows were chosen to be rich in hits. Some 4.1% of all compounds tested hit in one or more screens of this group.
Mdm2 MdmX PPI = human Mdm2/MdmX binding inhibition | O15151+Q00987 | SaOS-2 split-luciferase Mdm2/MdmX complementation, luminescence | inhibition, % at 8 µM | actives 3% (n = 330,000) | AID 485346;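 active means inhibition of at least 50% at 8 µM in the primary screen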
Bfl-1 A1 inh = inhibitors of the anti-apoptotic protein A1, read as caspase activation; MEF A1-2A-BIM cells, Caspase-Glo 3/7 luminescence, 3 h; percent of clofoctol response, vehicle zero; caspase activation, % (test concentration not listed); actives 0.066% (n = 330,000);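 active means over half of replicate activation scores above 10%, or exactly half above 10 with the replicate mean above 10; inconclusive means replicate mean below 10 yet half the replicates above 10; inactive means over half of replicates below 10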
CSC inhib = blocks cancer stem cells; inhibition, % at 7.5 µM; cancer stem cell-like cells viability, luminescence; actives 1.1% (n = 300,000); in the data active means inhibition above about 75%; inconclusive means no clear call, values can overlap the other calls; tested in HMLE shEcad cells
aSyn 5UTR inh = 5' untranslated region of α-synuclein, MLPCN primary screen; inhibition, % (tested at 7.5 µM); alpha-synuclein 5'UTR reporter, inhibitor activity; actives 0.82% (n = 300,000); AID 1813; in the data active means inhibition above about 60%; inconclusive means no clear call, values can overlap the other calls;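 further: H4 neuroglioblastoma cells stably carrying SNCA 5'UTR luciferase fusion; 0% = DMSO wells and 100% = positive control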
Beta apoptosis = blocks beta cell apoptosis. actives 0.8% (n = 300,000). INS-1E cytokine-induced death, ATP luminescence, 48 h; percent of positive-control rescue, neutral wells zero. protection from apoptosis, % (no concentration beside the values). AID 435005;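 active means Every replicate reaches about 75%, or at least half do and their mean reaches it too, limit read from the data; inconclusive means At least half of replicates reach the limit but their mean does not; inactive means Under half of replicates reach the limit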;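 further: 0% = cytokine-treated negative control wells and 100% = positive control rescue; higher means more ATP so stronger rescue from cytokine killing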
* marks the source's active call; other numbers are inactive results; ? = inconclusive; nt = no result given; ! = not confirmed by another sample.

SMILES | Mdm2 MdmX PPI | Bfl-1 A1 inh | CSC inhib | aSyn 5UTR inh | Beta apoptosis
CCOC(=O)c1ccc(N=c2sc(C(=O)OC)cc(=O)n2CCCN2CCOCC2)cc1 | 12 | 0 | 101*! | -28 | -1
COc1cccc(/C=N/NC(=O)c2c(-c3ccccc3)noc2C)c1O | 34 | 1 | 48 | ? | 87*
CCC1=Nc2cc(C(=O)NCCCOC)ccc2Sc2ccccc21 | 48 | 1 | 56 | 74* | -7
Cc1cc(F)ccc1S(=O)(=O)N1CCC2(CC1)OCCN2S(=O)(=O)c1cccs1 | 21 | -1 | 2 | -2 | 4
Cc1cc(C(=O)N/N=C/c2cc(N=Nc3ccccc3)ccc2O)n[nH]1 | nt | -1 | 109* | 66* | 83*
Cc1nnc(NC(=O)c2ccccc2Oc2ccccc2)s1 | 20 | 1 | nt | 3 | 1
O=C(CC1SC(=Nc2ccccc2)N(CCc2ccccn2)C1=O)Nc1ccc(F)cc1 (stereo not drawn) | 8 | 1 | 0 | -1 | -9
COc1ccc(CN(C)C(=O)c2ccc(NS(=O)(=O)c3ccc(F)cc3)cc2)c(OC)c1OC | 34 | 0 | 2 | 5 | 95*
Cc1csc2nc(O)c(C(=O)NCCC3=CCCCC3)c(=O)n12 | 39 | 0 | -13 | 8 | nt
Cc1nn(-c2ccccc2)c(Cl)c1CN(C(=O)CCl)c1ccc(Cl)cc1 | nt | 6.2* | 51 | -37 | 45
CC(=O)C1=C(c2ccc(Br)cc2)C(=O)c2ccccc2C1=O | nt | 0 | 114* | 24 | 107*
CCSc1nnc(NC(=O)c2ccccn2)s1 | -5 | 0 | 2 | 67* | 64
COc1ccc(F)cc1CN1CCN(c2ncnc3scc(-c4ccccc4)c23)CC1 | 30 | 0 | 6 | 98* | -14
CC(=O)c1cccc([N+](=O)[O-])c1 | 16 | 0 | -2 | nt | -1
Cc1nn(C)c(C)c1CN(C)S(=O)(=O)c1ccc2ccccc2c1 | 9 | 0 | 5 | nt | 109*
Nc1ccc(-c2cc(-c3cccc(N)c3)nc(-c3ccccc3)n2)cc1 | -18 | 1 | 84* | 31 | -9
COc1ccc(CCN2C(=S)N(C)C(=O)C2CC(=O)Nc2ccc(OC)cc2)cc1 (stereo not drawn) | 0 | 0 | 97* | 18 | 2
O=C(Nc1ccccc1)c1cccc(S(=O)(=O)NCc2ccco2)c1 | 6 | -2 | 6 | 1 | -1
Cc1nnsc1C(=O)NC1CCCc2c1cnn2-c1ccc(C(C)(C)C)cc1 (stereo not drawn) | 23 | 1 | 31 | 26 | 75*
Cc1cc(C(=O)NC2CCCc3c2cnn3-c2ccc(C)c(C)c2)n(C)n1 (stereo not drawn) | 18 | 0 | 13 | 6 | 110*
COc1ccccc1-n1c(=O)oc2ccc(Cl)cc2c1=O | 17 | -8 | nt | nt | 104*
CC(=O)OC1[C@H](Oc2c(O)c(C)c3c4c2[C@@H](C)CC[C@@H]4[C@@H](C)C[C@@H]3C=C(C)C)OC[C@@H](O)[C@@H]1O (stereo partly drawn) | 20 | 1 | nt | nt | -14
CCOC(=O)CC(NS(=O)(=O)c1ccc(OC)c(C)c1)c1cccc([N+](=O)[O-])c1 (stereo not drawn) | 9 | 0 | -9 | 13 | -10
Cc1ccnc(NC(=O)CCN2C(=O)c3ccccc3S2(=O)=O)n1 | 10 | nt | nt | 5 | nt
COCCNC(=O)c1ccc2c(Cl)c3c(nc2c1)CCC3 | -26 | -2 | -5 | -145 | 4
SMILES | Mdm2 MdmX PPI | Bfl-1 A1 inh | CSC inhib | aSyn 5UTR inh | Beta apoptosis
NC(=O)C1CCCN(C(=O)c2cccc(NC(=O)c3cccs3)c2)C1 (stereo not drawn) | -4 | nt | nt | nt | nt
CCc1ccc(C(=O)Nc2cc(S(=O)(=O)N3CCOCC3)ccc2N2CCOCC2)cc1 | 33 | -1 | -24 | nt | 6
Cc1nn(C)c2ncc(C(=O)c3cc(F)ccc3O)cc12 | 7 | 0 | -11 | 15 | -2
Cc1ccc(OCCN2CCN(c3nc(NCc4ccco4)c4ccccc4n3)CC2)cc1 | 23 | 0 | 112* | 18 | 4
FC(F)(F)c1ccc(-c2noc(CN3CCCN(C4CCCCC4)CC3)n2)cc1 | 28 | 0 | 106* | 0 | -4
S=C(Nc1ccc(-c2nc3ccccc3[nH]2)cc1)Nc1cccnc1 | -55 | -3 | 31 | -50 | 14
O=C(CCOc1ccccc1)N1CCN(c2ccc(O)cc2)CC1 | 12 | 1 | 82* | -14 | -2
C=C[C@@]1(C)CC(=O)[C@]2(O)[C@@]3(C)[C@@H](O)CCC(C)(C)[C@@H]3[C@H](O)[C@H](OC(C)=O)[C@@]2(C)O1 | 31 | 2 | 7 | 72* | -8
CCCCCCSc1ccc([C@@H]2[C@@H]3C(=O)N(C)C(=O)[C@@H]3[C@]3(C(=O)OC)CCCCN23)cc1OC | 27 | 1 | 105* | 12 | 9
C=CCNC(=S)NNC(=O)C(CCCC)CC(C)O (stereo not drawn) | 16 | 1 | -9 | -2 | -2
Cc1cc(C(=O)Nc2cccc(C(=O)O)c2)oc1C | 1 | -8 | 8 | 87* | 0
CSc1ncccc1C(=O)Nc1nc2ccc(Oc3ccccc3)cc2s1 | 16 | -7 | 78* | -31 | 9
CC(=O)N/C(=N/c1nc(C)cc(C)n1)Nc1ccc(NC(C)=O)cc1 | 25 | 1 | -16 | 16 | 2
COCCn1ccc2c(OCC(=O)Nc3cccc(NC(C)=O)c3)cccc2c1=O | 9 | -1 | 8 | 0 | -3
CC(=O)N1CCN(Cc2nc3cc(NC(=O)COc4cccc(C)c4)ccc3n2C)CC1 | -6 | 1 | 5 | -8 | 1
COc1cc2sc3ccc(C#CC4(O)CCCCC4)cc3c(=O)c2cc1OC | 31 | -1 | 10 | -137 | 36
C=CCN(c1ccccc1)S(=O)(=O)c1cccc(C(=O)Nc2ccc(N3CCOCC3)cc2)c1 | 14 | nt | nt | nt | nt
Cc1ccc2c(c1)N(CC(=O)NC(C)CCc1ccccc1)C(=O)c1cccnc1O2 (stereo not drawn) | 16 | 0 | -10 | 22 | 1
CCOC(=O)COc1ccc2ccccc2c1/C=C/[N+](=O)[O-] | nt | 2 | -8 | 3 | 106*
O=C(O)c1cc([N+](=O)[O-])cc2c1C=Cc1ccccc1O2 | 17 | 1 | 7 | 2 | -5
CCc1cc(C(=O)NC2CCCc3c2cnn3-c2cccc(C)c2C)n(C)n1 (stereo not drawn) | 9 | -1 | 6 | 42 | 99*
O=S(=O)(c1ccc(Cl)cc1)N1CCC(c2nc3ccccc3[nH]2)CC1 | 44 | 0 | 18 | 76* | 4
O=C(N/N=C/c1cc([N+](=O)[O-])ccc1O)c1cc(-c2ccccc2)nc2ccccc12 | 43 | 1 | 39 | 81* | 117*
Cc1ccc2nc(-c3ccc(NS(=O)(=O)c4ccccc4)cc3)sc2c1 | -17 | 0 | 12 | -85 | 3
COc1ccc(N=Nc2n(C)c3ccccc3[n+]2C)cc1 | nt | nt | nt | 103* | nt
O=C(c1cccs1)N1CCc2c([nH]c3ccccc23)C1c1ccccn1 (stereo not drawn) | 11 | 0 | 3 | -25 | -7
O=C1ON=C(c2ccc(Cl)cc2)/C1=C/c1ccc(O)cc1 | 17 | 4 | 79* | -7 | -36
CCOC(CCNC(=O)c1cc(-c2cccs2)nc2ccccc12)OCC | 16 | 2 | 0 | -3 | 3
Cc1cccc(C(=O)NCCc2ccccc2)c1 | -83 | -4 | 7 | -112 | -1
Cc1ccc(NC2=CC(=O)C(=O)c3ccccc32)c(C)c1 | 43 | 0 | nt | nt | 101*
